Assay outcomes: PubChem BioAssay, National Center for Advancing Translational Sciences (NCATS)
Pol eta inh-1 – inhibitors of human DNA polymerase eta. Q9Y253. recombinant Pol eta, fluorescent DNA replication assay. Potency, µM (doses to about 114 µM), without a hit: at the top dose activity change, negative = inhibition, most hits filed as inhibitors. 390,000 compounds, 1.2% hits. AID 588591; note: % is set by controls: 0 for no effect and ±100 for the full control effect
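Fluorescent replication assay: 50 nM final substrate added after a 15 min room-temperature compound preincubation with 10 nM enzyme. Signal taken at 0 min and again at 10 min.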
POLI inh – blocks human DNA polymerase iota activity | Potency, µM (top dose mostly 115 µM), inactives show at the highest dose activity, negative = inhibition, actives largely listed as inhibitors | Pol iota fluorescent replication assay, 10 min | Q9UNA4 | 390,000 compounds, 1% hits
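Pol iota at 10 nM preincubated 15 min with compounds at room temperature; reaction started with fluorescent substrate, 50 nM final. Fluorescence read kinetically at 0 and 10 min; buffer-only wells as negative control.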
FEN1 inh – human FEN1 inhibition | AID 588795 | 390,000 compounds, 0.35% hits | Recombinant FEN1 flap cleavage, fluorescence, 15 min | Potency, µM (highest dose often 114 µM), inactives show top-dose activity change, negative = inhibition, actives largely listed as inhibitors | P39748; note: % is set by controls: 0 for no effect and ±100 for the full control effect; nearly all actives have a fitted effect of over 65% in size
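Compounds are tested as a concentration series against 10 nM FEN1; after a 15 min room-temperature preincubation, 50 nM substrate starts cleavage, with plate reads at 0 and 15 min. Normalized responses are fitted by a Hill equation.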
Pol beta inh – DNA polymerase beta (human) inhibition. P06746. Pol beta primer extension/strand displacement, fluorescence kinetic. Potency, µM (doses to about 114 µM), for inactives: at the highest dose activity change, negative = inhibition, most hits filed as inhibitors. 340,000 compounds, 1.3% hits. AID 485314; note: % is set by controls: 0 for no effect and ±100 for the full control effect
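Kinetic readout of DNA synthesis with strand displacement by Pol beta. Compound and 10 nM enzyme sit 15 min at room temperature; 50 nM substrate starts the reaction, read immediately and at 10 min.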
Pol kappa inh-1 – blocks human DNA polymerase kappa activity; Q9UBT6; Potency, µM (titrated, usually from 107 µM), for inactives: at the highest dose activity, negative = inhibition, actives largely listed as inhibitors; 400,000 compounds, 0.53% hits; purified Pol kappa, fluorescent DNA synthesis assay, 10 min; AID 588579; note: % is set by controls: 0 for no effect and ±100 for the full control effect
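10 nM Pol kappa preincubated 15 min at room temperature with compounds, then reaction started with substrate at 50 nM final. Fluorescence read kinetically at 0 and 10 min; buffer-only wells served as negative control.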
WRN inhibitor – blocks human WRN helicase; Q14191; 360,000 compounds, 0.46% hits; Potency, µM (series often up to 114 µM), without a hit: at the highest dose activity change, negative = inhibition, hits mostly inhibitors; WRN helicase unwinding, fluorescent forked duplex, kinetic; note: % is set by controls: 0 for no effect and ±100 for the full control effect; nearly all actives have a fitted effect of over 55% in size
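Enzyme (20 nM final) and test compound sit together 15 min at room temperature before substrate addition. Substrate is a single-forked duplex oligonucleotide (100 nM) labelled with fluorophore and quencher, with 2 mM ATP; helicase unwinding raises red fluorescence, read kinetically.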
Pol kappa inh-2 – confirmation of human DNA polymerase kappa inhibitors; AID 720501; Potency, µM, usual class: inhibitors; purified Pol-kappa, fluorescent strand-displacement substrate; 920 compounds, 76% hits; shares compounds with Pol eta inh-1
Pol eta inh-2 – confirmation of human DNA polymerase eta inhibitors; shares compounds with Pol eta inh-1; Pol eta primer extension, TAMRA/BHQ fluorescence, 10 min; Potency, µM, most hits filed as inhibitors; 2,600 compounds, 64% hits; AID 720502
* hit, by the source's call; u = inconclusive; x = no result shown; [ ] = dose if it differs, or a comment. An excerpt weighted towards active compounds, which were near 2.4% of everything screened. Calls come from the whole dose curve; as a rule, active = well fitted curve in the direction sought with a large enough effect; inconclusive = small, poorly fitted or top-dose-only effect, or another doubt; inactive = no such curve, though single readings can be large; an effect the other way counts as inactive or inconclusive. Potency is the fitted concentration of half-maximal effect.

SMILES | Pol eta inh-1 | POLI inh | FEN1 inh | Pol beta inh | Pol kappa inh-1 | WRN inhibitor | Pol eta inh-2 | others
N#Cc1c(NC(=O)/C=C/c2ccco2)sc2c1CCCC2 | u | 50µM* | 4% | u | -26% | u | 85*
O=C(CCc1nc2ccccc2[nH]1)N1CCN(C(=O)c2ccco2)CC1 | -15% | 1% | 0% | 0% | 13% | 1% | x
COc1ccc(-c2nc(C)c(CCNS(=O)(=O)c3cc(C)c(C)cc3C)s2)cc1 | -7% | -21% | -28% | 4% | -6%[60.1 µM] | x | x
CCCN1CNc2c(c(=O)[nH]c(=S)n2CCc2ccc(C)cc2C)C1 | x | u | -1% | x | 6% | x | x
CCc1c2c(nc3ccc4c(c13)OCCO4)-c1nc3ccccc3c(=O)n1C2 | x | -6% | 8% | x | -18% | x | x
CC(C)(C)C(=O)NCCc1nc2ccccc2n1CCCCOc1ccccc1 | -17% | u | -15% | 13% | -22% | x | x
CN(C)C(=O)COc1ccccc1C(=O)OCC(=O)N(CCC#N)c1ccccc1 | x | 8% | 0% | x | -21% | x | x
COc1cc(-c2c(-c3ccc4c(c3)OCO4)noc2-c2ccsc2)cc(OC)c1OC | x | 10% | 14% | x | 7% | x | x
O=S(=O)(c1ccc2c(c1)OCCO2)N1CCN(c2nc(-c3ccccc3)nc3ccccc23)CC1 | x | 34% | 1% | x | -7% | x | x
Cc1cc2[nH]c3ccccc3c2c(C)n1 | -8% | -9% | -25% | -14% | -17% | 10% | x
Cc1ccc(S(=O)(=O)N2[C@@H](c3ccc(C(C)(C)C)cc3)C(C(=O)O)=CC[C@H]2c2cccc(Cl)c2)cc1 | 89µM* | u | -17% | x | u | 71µM* | u | Pol kappa inh-2=67*
CCC(C)NC(=O)Nc1ccc(Br)cc1 (stereo unspecified) | -20% | 14% | 0% | -1% | 1% | -7% | x
CSC1=NSC2=NC(=O)/C(=C\c3coc4ccccc4c3=O)C(=N)N12 | 13µM* | u | 79µM* | 25µM* | u | 56µM* | u
CC(=O)NC1C(O)C[C@@](O)(C(=O)O)OC1[C@@H](O)C(O)CO (stereo partly specified) | x | x | x | x | -3%[60.1 µM] | x | x
Cc1onc(-c2ccccc2Cl)c1C(=O)NCc1ccco1 | 45µM* | u | -7% | 28µM* | u | -22%[57.1 µM] | u
O=C(c1cccc(N2C(=O)C3C4C=CC(C4)C3C2=O)c1)N1CCCCCC1 (stereo unspecified) | -3% | 13% | 7% | 5% | -1% | -3% | x
CCC(=O)N1CCc2cc(S(=O)(=O)CCC(=O)Nc3cc(Cl)ccc3OC)ccc21 | -4% | -11% | -3% | 0% | -14% | x | x
Cc1ccc(C)c(NC(=O)CCNS(=O)(=O)c2ccc3[nH]c(=O)oc3c2)c1 | 22µM* | -17% | 6% | 11µM* | 3% | -10%[11.6 µM] | u
COc1ccc(C(C(=O)NC2CCCC2)N(C(=O)c2snc(C(N)=O)c2N)c2cccc(O)c2)cc1 (stereo unspecified) | 22µM* | u | u | 40µM* | 79µM* | -10%[11.6 µM] | 76* | Pol kappa inh-2=u
COc1cccc(OCCOc2ccc(/C=C3/SC(=S)NC3=O)cc2)c1 | 28µM* | u | -7% | 10µM* | -53% | u | 85* | Pol kappa inh-2=u
O=C(O)C1Cc2ccccc2CN1C(=O)COc1ccc(Cl)cc1Cl (stereo unspecified) | 25µM* | 12% | -1% | u | -42% | -7%[11.6 µM] | u
O=[N+]([O-])c1ccc(O)c(C=NNc2ccc(S(=O)(=O)O)cc2)c1 | 6.3µM* | 22µM* | -2% | x | u | -29% | 54* | Pol kappa inh-2=21*
C#CCN1C(=O)S/C(=C\c2ccc(-c3ccc(Cl)c(C(=O)O)c3)o2)C1=O | 14µM* | u | u | u | 35µM* | -4%[11.6 µM] | u
Cc1nc2cc(N)ccc2n1-c1ccccc1 | -10% | 44% | -20% | 0% | -18% | 10% | x
O=S(=O)(c1cccnc1)N1CCN(c2nc(-c3cccs3)nc3ccccc23)CC1 | x | u | 0% | x | -9% | x | x
SMILES | Pol eta inh-1 | POLI inh | FEN1 inh | Pol beta inh | Pol kappa inh-1 | WRN inhibitor | Pol eta inh-2 | others
CCOC(=O)Cc1csc(NC(=O)NC2(C(F)(F)F)Oc3cc(Cl)c(Cl)cc3O2)n1 | -20% | -10% | 7% | -7% | 20µM* | -17% | x | Pol kappa inh-2=11*
CCOc1ccccc1CNC(=O)c1cnc2sc(N(CC)CC)nn2c1=O | 3% | 7% | 2% | 1% | -20% | x | x
CSc1ccccc1NC(=O)COc1ccc(Cl)cc1Cl | -28% | -2% | -2% | 17%[57.1 µM] | -8% | u | x
O=C(Nc1ccc(Cl)cn1)c1cc2c(s1)-c1ccccc1OC2 | -2% | 11% | -17% | 19% | 4% | -5% | x
Cc1ccc(S(=O)(=O)c2nc(-c3ccco3)oc2SC(C)C)cc1 | 89µM* | u | -24% | -11% | -24% | -28% | u | Pol kappa inh-2=u
N=C1/C(=C\c2ccc(Br)o2)C(=O)N=C2SC(CC(=O)N3CCCCC3)=NN12 | 22µM* | u | u | u | 32µM* | u | 85*
CCc1cc[n+](C2=C([O-])c3ccccc3C(=O)/C2=N\S(=O)(=O)c2cccs2)cc1 | 50µM* | u | 2% | u | -19% | -32% | 76*
COc1ccccc1/C=C1\SC(=S)N(CCC(=O)Nc2ccc(C(=O)O)c(O)c2)C1=O | 35µM* | u | u | 79µM* | -34% | -11%[11.6 µM] | u | Pol kappa inh-2=u
CC(=O)NNC(=O)CSc1nnc(-c2ccccc2)c(-c2ccccc2)n1 | 14µM* | u | u | 0% | u | -24% | 7.6* | Pol kappa inh-2=19*
CC1(C)CC[C@]2(C(=O)O)CC[C@]3(C)C(=CC[C@@H]4[C@@]5(C)CC[C@H](O[C@@H]6O[C@H](C(=O)O)[C@@H](O)[C@H](O[C@@H]7OC[C@H](O)[C@H](O)[C@H]7O)[C@H]6O)C(C)(C)[C@@H]5CC[C@]43C)[C@@H]2C1 | 50µM* | u | -7% | x | u | -6%[11.6 µM] | x | Pol kappa inh-2=u
C=C1CCN(C(Cc2ccccc2)C(=O)Nc2ccc(OC)cc2)S(=O)(=O)c2ccccc21 (stereo unspecified) | x | 23% | -18% | x | -13% | x | x
Cn1c2ccccc2c(=O)c2cc(C#Cc3cccc(N)c3)ccc21 | -13% | -11% | -2% | x | -18% | -5% | x
Clc1ccc(Cn2cc3c(n2)-c2cc4ccccc4n2C3)cc1 | x | 22% | -22% | x | 1% | x | x
CC(C)N1CCC(N2CCN(C3CCCC3)CC2CCO)CC1 (stereo unspecified) | -20% | 61% | -4% | 17% | 1% | 9%[57.1 µM] | x
COc1ccc(O)c(/C=N/NC(=S)Nc2cccc(S(=O)(=O)N(C)C)c2)c1 | -9% | 11% | -24% | -2% | -14% | -22% | x
